Data taken from PubChem BioAssay AID463173 (ICCB-Longwood Screening Facility, Harvard Medical School, 2010).
The whole screen tested about 52,000 compounds, of which about 4,300 (8.3%) were called active. No stated cut-off is given here; in the data, active means survival mostly below about 52% (no sharp cut-off); inactive means mostly above about 56%. Many of the other results were omitted from the sample, so actives are more common in it than they were.

System: DeltatarO mutant
Assay: growth inhibition of S. aureus wild type versus tarO mutant, primary screen, teichoic acid synthesis inhibitors, RN4220, OD600 (AID 463173)
Conditions: OD600, 18 h, stronger effect = lower value, screened at 18.75 µg/mL (by protocol)

SMILES	survival
COc1ccc(C2=NC3(CCCCCC3)N(CC(=O)Nc3cccc(Cl)c3)C2=O)cc1	68% (inactive)
CCOC(=O)c1ccccc1NC(=O)Cn1c(=O)n(-c2cccc(C)c2)c(=O)c2c1c1cc(C)ccc1n2C	68% (inactive)
O=C(c1ccco1)n1nc(-c2ccccc2)nc1NCc1ccc(Cl)cc1	91% (inactive)
Cn1c(=O)c2c(-c3ccccc3Cl)n(-c3cc(Cl)ccc3O)cc2n(C)c1=O	53% (active)
CCn1ccc2cc(S(=O)(=O)N3CCC(C(=O)NCc4ccc(OC(C)C)cc4)CC3)ccc21	95% (inactive)
O=C(Nc1ccccc1Cl)c1sc2cccc(Cl)c2c1Cl	63% (inactive)
CCOc1ccc(NCc2cccn2-c2nnc(N3CCC(C(=O)NCc4cccc(OC)c4)CC3)s2)cc1	80% (inactive)
CCCn1c(N)nc2c1c(=O)[nH]c(=O)n2C	71% (inactive)
Cn1c(=O)c2c(nc(SCC(=O)Nc3ccc(F)cc3)n2Cc2ccc(Cl)cc2)n(C)c1=O	31% (active)
COc1ccc(-c2nc3cc(NC(=O)COc4ccc(C)c(C)c4)ccc3o2)cc1	84% (inactive)
CCC(C(=O)OC(C)C)n1cnc2sc3c(c2c1=O)CCC(C)C3 (stereo not drawn)	93% (inactive)
COCCCNC(=O)c1ccc(Cn2c(=O)c3ccccc3n(Cc3c(C)cc(C)cc3C)c2=O)cc1	107% (inactive)
O=C(Nc1ccccn1)NC12CC3CC(CC(C3)C1)C2	106% (inactive)
COc1ccc(-c2cc(C(F)(F)F)nc(SCC(=O)NCCc3ccccc3)n2)cc1	121% (inactive)
CNC(=O)CSc1nnc(NC(=O)Nc2ccccc2)s1	94% (inactive)
COc1ccc(NC(=O)c2oc3ccccc3c2NC(=O)c2cc3ccccc3o2)cc1	89% (inactive)
CCc1ccccc1NC(=O)C1CCN(S(=O)(=O)c2cn(C)cn2)CC1	93% (inactive)
CCOc1ccc(C(=O)Nc2ccc3oc(-c4cccc5ccccc45)nc3c2)cc1	60% (active)
Cc1ccc(OCCn2c(CNc3cccc(C)c3)nc3ccccc32)cc1	-3% (active)
Cn1nnc2c(NCc3ccc(Cl)cc3)ncnc21	81% (inactive)
CCOCCCN(Cc1ccco1)C(=O)c1cc2c(=O)[nH]c3ccc(C)cc3c2s1	88% (inactive)
Cc1ccc(C)c(OCCSc2nc3ccccc3n2CC(=O)N2CCOCC2)c1	55% (inactive)
CC(=O)Nc1ccc(S(=O)(=O)N2CCC(NC(=O)Nc3cccc(F)c3)CC2)cc1	91% (inactive)
